Experimental data taken from PubChem BioAssay (NCI).
The panel holds about 83,000 compounds, 20% with a hit somewhere; the sample as a whole holds those more often.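 A percent growth of 40 corresponds to 60% growth inhibition; 0 means no net growth; -100 means all cells died. Active threshold: below 10.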 Activity calls are given as the source filed them.

Tested on: A549/ATCC NSCLC
Test: NCI-60 one-dose screen, 48 h (100 = growth as untreated, 0 = no growth, -100 = all killed)
Conditions: 10 µM unless noted

| Compound | growth |
| --- | --- |
| O=C(NNC(=O)c1ccc(-n2cc(-c3ccccc3)nn2)cc1)Nc1ccccc1 | 102% (inactive) |
| COc1ccc(-c2csc(N(C(=O)N3CCN(c4cc5c(cc4F)c(=O)c(C(=O)O)cn5C4CC4)CC3)c3ccccc3)n2)cc1 | 13.6% (inactive) |
| O=Nc1c(-c2c(O)[nH]c3ncccc23)[nH]c2ccccc12 | 46.6% (inactive) |
| CCN1CC(=O)N(/N=C2\C(=O)Nc3ccccc32)C1=S | 98.9% (inactive) |
| O=C1CC(N2C(=O)/C(=C/C(Cl)=C\c3ccc([N+](=O)[O-])cc3)SC2=S)C(=O)N1c1ccc(Cl)cc1 (stereo not given) | 71% (inactive) |
| CN(C)C1CCN(Cc2ccc(NC(=O)c3cncc(C#Cc4cnc(N)c5ncccc45)c3)cc2C(F)(F)F)CC1 | 72.2% (inactive) |
| Cn1cc(-c2nonc2-c2c[nH]c3ccc(Br)cc23)c2cc(Br)ccc21 | 30.8% (inactive) |
| C[C@@H]1CCC[C@H]1CC(N)C(=O)O (stereo not given in full) | 110% (inactive) |
| S=C(Nc1ccc(-c2nc(N3CCOCC3)c3cccn3n2)cc1)Nc1cccnc1 | 24.1% (inactive) |
| O=C(CN1C(=O)CCC1=O)Nc1ncc(Cc2ccc(F)cc2)s1 | 108% (inactive) |
| CN1CCN(C(=O)OCc2ccc3c(Cl)cc(Cl)c(O)c3n2)CC1 | 62.5% (inactive) |
| O=C(O)[C@@H]1c2ccccc2-c2ccccc2[C@H]1C(=O)O | 102% (inactive) |
| Clc1ccc(Sc2cnc(-c3ccccc3)o2)cc1 | 92% (inactive) |
| C=C(C)[C@@H]1CC[C@]2(C(=O)NCC#CCN3CCN(C)CC3)CC[C@]3(C)[C@H](CC[C@@H]4[C@@](C)(CCC#N)[C@H](C(=C)C)CC[C@]43C)[C@@H]12 | 49.6% (inactive) |
| Cc1ccc(/C=N/Nc2nc(Nc3ccccc3)nc(-n3nc(C)cc3C)n2)cc1 | 26.2% (inactive) |
| COc1ccc(/C(C)=C(/c2ccc(OCCCN(C)C)cc2)c2ccc(OC(=O)Cc3ccccc3)cc2)cc1 | 58.4% (inactive) |
| CCOC(=O)C1=C(NC)OCC1=O | 90.9% (inactive) |
| C#CCOc1ccc2ncnc(Nc3cccc(NC(=O)C=C)c3)c2c1 | 56.4% (inactive) |
| COc1cc(-n2cc(-c3cc(O)c(C/C=C(\C)CCC=C(C)C)c(O)c3)nn2)cc2c1O[C@]1(C)CC[C@@H](O)C(C)(C)[C@H]1C2 | 10.3% (inactive) |
| N#C/C(=C\c1ccc(Br)cc1)n1nnc2ccc(F)cc21 | 16.6% (inactive) |

| Compound | growth |
| --- | --- |
| CCN(CC)CCNC(=O)c1cn2ncnc(Oc3ccc(NC(=O)Nc4ccc(Cl)c(C(F)(F)F)c4)c(F)c3)c2c1C | 4.56% (active) |
| Cc1nc(N2CCOCC2)sc1S(N)(=O)=O | 101% (inactive) |
| CC(=O)N(N=Nc1ccccc1)c1cccc2ccccc12 | 97.4% (inactive) |
| Cc1ccc(-c2nc(N3CCNCC3)c3oc(-c4ccccc4)nc3n2)cc1 | 3.88% (active) |
| Cc1cc2c(O)c(-c3cc(Cl)ccc3Cl)c3sc(=O)oc3c2cc1C | 60.2% (inactive) |
| N=C(N)c1ccc(-c2ccc(-c3cc(Cl)cc(Cl)c3)o2)o1 | -71% (active) |
| CC1=Nc2cnc(Nc3ccc(OCCN4CCCCC4)cc3)nc2Nc2ccccc21 | 77.2% (inactive) |
| Cc1cccnc1NC(=S)Nc1ncccc1C | 110% (inactive) |
| CN1C(=O)/C(=C/c2ccc(C(=O)Nc3ncc(Cc4ccc(Cl)cc4)s3)cc2)SC1=S | 48.5% (inactive) |
| COc1ccc(-c2nnc3n(C)c(=O)c4ccccc4n23)cc1N | 28.6% (inactive) |
| CC1=C(CCC(C)N(C)Cc2ccc(OCCCN3CCCC3)cc2)C(C)(C)CCC1 (stereo not given) | 37.8% (inactive) |
| CCCc1cc(NC)nc(S(=O)(=O)CC)n1 | 105% (inactive) |
| Cc1cccc(Cl)c1NC(=O)c1ccc2nc(NC(=O)NCCN(C)C)sc2c1 | 102% (inactive) |
| O=c1oc2ccccc2cc1C1=NN=C(SCc2ccccc2)SC1 | 96.6% (inactive) |
| CC1(c2ccccc2O)NN=C(/N=C/c2cccc([N+](=O)[O-])c2)N1C(Cc1c[nH]c2ccccc12)C(=O)O (stereo not given) | 103% (inactive) |
| CC(O)c1cnc(/C=C2\SC(=S)N(Cc3ccccc3)C2=O)s1 (stereo not given) | 66.7% (inactive) |
| Cc1ccc(CNc2ccc(Cl)cc2NCc2ccc(C)c(O)c2)cc1O | 21% (inactive) |
| NC(=O)c1c(NC(=O)c2ccccc2)sc2c1CCC(=O)C2 | 30% (inactive) |
| CCn1c(=S)sc2c(Nc3ccc(F)cc3)nc(-c3cccnc3)nc21 | 48.7% (inactive) |
| COc1cc(C(=O)n2nc(N3CCN(C)CC3)c3cc(N)ccc32)cc(OC)c1OC | 65.3% (inactive) |

Tested on: 786-0 renal
Test: as above
Conditions: 10 µM unless noted

| Compound | growth |
| --- | --- |
| O=C(NNC(=O)c1ccc(-n2cc(-c3ccccc3)nn2)cc1)Nc1ccccc1 | 104% (inactive) |
| COc1ccc(-c2csc(N(C(=O)N3CCN(c4cc5c(cc4F)c(=O)c(C(=O)O)cn5C4CC4)CC3)c3ccccc3)n2)cc1 | 19.6% (inactive) |
| O=Nc1c(-c2c(O)[nH]c3ncccc23)[nH]c2ccccc12 | 43.3% (inactive) |
| CCN1CC(=O)N(/N=C2\C(=O)Nc3ccccc32)C1=S | 103% (inactive) |
| O=C1CC(N2C(=O)/C(=C/C(Cl)=C\c3ccc([N+](=O)[O-])cc3)SC2=S)C(=O)N1c1ccc(Cl)cc1 (stereo not given) | -12.1% (active) |
| CN(C)C1CCN(Cc2ccc(NC(=O)c3cncc(C#Cc4cnc(N)c5ncccc45)c3)cc2C(F)(F)F)CC1 | -78.9% (active) |
| Cn1cc(-c2nonc2-c2c[nH]c3ccc(Br)cc23)c2cc(Br)ccc21 | 34.3% (inactive) |
| C[C@@H]1CCC[C@H]1CC(N)C(=O)O (stereo not given in full) | 104% (inactive) |
| S=C(Nc1ccc(-c2nc(N3CCOCC3)c3cccn3n2)cc1)Nc1cccnc1 | 36.7% (inactive) |
| O=C(CN1C(=O)CCC1=O)Nc1ncc(Cc2ccc(F)cc2)s1 | 101% (inactive) |
| CN1CCN(C(=O)OCc2ccc3c(Cl)cc(Cl)c(O)c3n2)CC1 | 86.6% (inactive) |
| O=C(O)[C@@H]1c2ccccc2-c2ccccc2[C@H]1C(=O)O | 88.8% (inactive) |
| Clc1ccc(Sc2cnc(-c3ccccc3)o2)cc1 | 93.9% (inactive) |
| C=C(C)[C@@H]1CC[C@]2(C(=O)NCC#CCN3CCN(C)CC3)CC[C@]3(C)[C@H](CC[C@@H]4[C@@](C)(CCC#N)[C@H](C(=C)C)CC[C@]43C)[C@@H]12 | 54.5% (inactive) |
| Cc1ccc(/C=N/Nc2nc(Nc3ccccc3)nc(-n3nc(C)cc3C)n2)cc1 | 44.4% (inactive) |
| COc1ccc(/C(C)=C(/c2ccc(OCCCN(C)C)cc2)c2ccc(OC(=O)Cc3ccccc3)cc2)cc1 | 71.6% (inactive) |
| CCOC(=O)C1=C(NC)OCC1=O | 106% (inactive) |
| C#CCOc1ccc2ncnc(Nc3cccc(NC(=O)C=C)c3)c2c1 | 56.4% (inactive) |
| COc1cc(-n2cc(-c3cc(O)c(C/C=C(\C)CCC=C(C)C)c(O)c3)nn2)cc2c1O[C@]1(C)CC[C@@H](O)C(C)(C)[C@H]1C2 | 6.92% (active) |
| N#C/C(=C\c1ccc(Br)cc1)n1nnc2ccc(F)cc21 | -73.8% (active) |

| Compound | growth |
| --- | --- |
| CCN(CC)CCNC(=O)c1cn2ncnc(Oc3ccc(NC(=O)Nc4ccc(Cl)c(C(F)(F)F)c4)c(F)c3)c2c1C | -86.1% (active) |
| Cc1nc(N2CCOCC2)sc1S(N)(=O)=O | 101% (inactive) |
| CC(=O)N(N=Nc1ccccc1)c1cccc2ccccc12 | 97.6% (inactive) |
| Cc1ccc(-c2nc(N3CCNCC3)c3oc(-c4ccccc4)nc3n2)cc1 | -87.8% (active) |
| Cc1cc2c(O)c(-c3cc(Cl)ccc3Cl)c3sc(=O)oc3c2cc1C | 83.8% (inactive) |
| N=C(N)c1ccc(-c2ccc(-c3cc(Cl)cc(Cl)c3)o2)o1 | -61.9% (active) |
| CC1=Nc2cnc(Nc3ccc(OCCN4CCCCC4)cc3)nc2Nc2ccccc21 | 48.5% (inactive) |
| Cc1cccnc1NC(=S)Nc1ncccc1C | 90.1% (inactive) |
| CN1C(=O)/C(=C/c2ccc(C(=O)Nc3ncc(Cc4ccc(Cl)cc4)s3)cc2)SC1=S | 47.5% (inactive) |
| COc1ccc(-c2nnc3n(C)c(=O)c4ccccc4n23)cc1N | 23% (inactive) |
| CC1=C(CCC(C)N(C)Cc2ccc(OCCCN3CCCC3)cc2)C(C)(C)CCC1 (stereo not given) | 17.3% (inactive) |
| CCCc1cc(NC)nc(S(=O)(=O)CC)n1 | 101% (inactive) |
| Cc1cccc(Cl)c1NC(=O)c1ccc2nc(NC(=O)NCCN(C)C)sc2c1 | 87.7% (inactive) |
| O=c1oc2ccccc2cc1C1=NN=C(SCc2ccccc2)SC1 | 94.8% (inactive) |
| CC1(c2ccccc2O)NN=C(/N=C/c2cccc([N+](=O)[O-])c2)N1C(Cc1c[nH]c2ccccc12)C(=O)O (stereo not given) | 99.5% (inactive) |
| CC(O)c1cnc(/C=C2\SC(=S)N(Cc3ccccc3)C2=O)s1 (stereo not given) | 59.2% (inactive) |
| Cc1ccc(CNc2ccc(Cl)cc2NCc2ccc(C)c(O)c2)cc1O | 23% (inactive) |
| NC(=O)c1c(NC(=O)c2ccccc2)sc2c1CCC(=O)C2 | 28% (inactive) |
| CCn1c(=S)sc2c(Nc3ccc(F)cc3)nc(-c3cccnc3)nc21 | 20.5% (inactive) |
| COc1cc(C(=O)n2nc(N3CCN(C)CC3)c3cc(N)ccc32)cc(OC)c1OC | 24.7% (inactive) |
